About 2,000 (36%) of roughly 5,500 compounds were called active. Inconclusive results (about 18%) are left out. Some of the results follow. A number with no mark means an inactive call. No stated cut-off is given here; in the data, active means normalized growth mostly below about 0.91 (no sharp cut-off); inconclusive means no clear call, values can overlap the other calls; inactive means mostly above about 0.92.
Experiment: chemical genetic growth profiling, strain panel (AID 1159580);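 further: tested at 20 µM; growth read once vehicle control cultures reached saturation at 30 °C; 1 = growth at the plate median or of vehicle wells; lower values mean less growth of the strain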
Conditions: S. cerevisiae deletion strains, growth OD
[1] = locus YBR021W, strain FUR4, active compounds read low
[2] = locus YBR229C, strain ROT2, active compounds read low
[3] = locus YCL029C, strain bik1, active compounds read low
[4] = locus YDL035C, strain GPR1, active compounds read low
[5] = locus YDL074C, strain BRE1, active compounds read low
[6] = locus YDL101C, strain DUN1, active compounds read low
[7] = locus YDL185W, strain tfp1, active compounds read low
[8] = locus YDL192W, strain arf1, active compounds read low
[9] = locus YDR101C, strain arx1, active compounds read low
[10] = locus YDR162C, strain NBP2, active compounds read low
[11] = locus YDR318W, strain mcm21, active compounds read low
[12] = locus YDR388W, active compounds read low
[13] = locus YDR502C, strain sam2, active compounds read low
[14] = locus YEL061C, strain CIN8, active compounds read low
[15] = locus YER110C, active compounds read low
[16] = locus YER155C, strain BEM2, active compounds read low
[17] = locus YER167W, strain BCK2, active compounds read low
[18] = locus YGL078C, strain dbp3, active compounds read low
[19] = locus YGL086W, strain mad1, active compounds read low
[20] = locus YGL248W, strain PDE1, active compounds read low
[21] = locus YGR135W, strain pre9, active compounds read low
[22] = locus YGR252W, strain gcn5, active compounds read low
[23] = locus YHR030C, strain SLT2, active compounds read low
[24] = locus YHR079C, strain IRE1 (second series), active compounds read low
[25] = locus YHR094C, strain hxt1, active compounds read low
[26] = locus YHR129C, strain ARP1, active compounds read low
[27] = locus YHR200W, strain rpn10, active compounds read low
[28] = locus YIL066C, strain RNR3, active compounds read low
[29] = locus YIL073C, strain SPO22, active compounds read low
[30] = locus YIL125W, strain kgd1, active compounds read low
[31] = locus YIR030C, strain dcg1, active compounds read low
[32] = locus YJL095W, strain BCK1, active compounds read low
[33] = locus YJL134W, strain LCB3, active compounds read low
[34] = locus YJL168C, strain set2, active compounds read low
[35] = locus YJL187C, strain SWE1 (second series), active compounds read low
[36] = locus YJR043C, strain POL32, active compounds read low
[37] = locus YKL009W, strain mrt4, active compounds read low
[38] = locus YKL068W, active compounds read low
[39] = locus YKL085W, strain MDH1 (second series), active compounds read low
[40] = locus YKL085W, strain MDH1, active compounds read low
[41] = locus YKL190W, strain CNB1, active compounds read low
[42] = locus YKR001C, strain vps1, active compounds read low
[43] = locus YLR039C, strain RIC1, active compounds read low
[44] = locus YLR058C, strain SHM2, active compounds read low
[45] = locus YLR102C, strain apc9, active compounds read low
[46] = locus YLR262C, strain YPT6, active compounds read low
[47] = locus YLR268W, strain sec22, active compounds read low
[48] = locus YLR330W, strain CHS5, active compounds read low
[49] = locus YLR342W, strain FKS1 (second series), active compounds read low
[50] = locus YLR371W, strain rom2, active compounds read low
[51] = locus YLR418C, strain cdc73, active compounds read low
[52] = locus YML016C, strain PPZ1, active compounds read low
[53] = locus YML032C, strain rad52, active compounds read low
[54] = locus YML124C, strain tub3, active compounds read low
[55] = locus YMR078C, strain ctf18, active compounds read low
[56] = locus YMR223W, strain ubp8, active compounds read low
[57] = locus YMR307W, strain GAS1, active compounds read low
[58] = locus YNL067W, strain RPL9B, active compounds read low
[59] = locus YNL233W, strain BNI4, active compounds read low
[60] = locus YNL250W, strain rad50, active compounds read low
[61] = locus YNL271C, strain bni1, active compounds read low
[62] = locus YNL298W, strain CLA4, active compounds read low
[63] = locus YNL307C, strain MCK1, active compounds read low
[64] = locus YNL322C, strain KRE1, active compounds read low
[65] = locus YNR052C, strain pop2, active compounds read low
[66] = locus YOL147C, strain pex11, active compounds read low
[67] = locus YOR061W, strain CKA2, active compounds read low
[68] = locus YOR069W, strain VPS5, active compounds read low
[69] = locus YOR136W, strain idh2, active compounds read low
[70] = locus YOR144C, strain elg1, active compounds read low
[71] = locus YOR184W, strain ser1, active compounds read low
[72] = locus YOR316C, strain cot1, active compounds read low
[73] = locus YPL055C, strain LGE1, active compounds read low
[74] = locus YPR119W, strain clb2, active compounds read low
[75] = locus YPR141C, strain kar3, active compounds read low
[76] = locus YPR163C, strain tif3, active compounds read low
[77] = locus YPR167C, strain met16, active compounds read low
[78] = strain wtn01, active compounds read low

O=C1c2ccc(O)cc2O[C@H](c2cc(O)c(O)c(O)c2)[C@H]1O
normalized growth [1]: 1
normalized growth [2]: 0.992
normalized growth [3]: 1.02
normalized growth [4]: 1
normalized growth [5]: 0.939
normalized growth [6]: 0.93
normalized growth [7]: 0.999
normalized growth [8]: 1.01
normalized growth [9]: 1
normalized growth [10]: 1.03
normalized growth [11]: 1
normalized growth [12]: 1.01
normalized growth [13]: 1.02
normalized growth [14]: 0.999
normalized growth [15]: 1.02
normalized growth [16]: 1.04
normalized growth [17]: 1.04
normalized growth [18]: 1.01
normalized growth [19]: 1.01
normalized growth [20]: 1
normalized growth [21]: 1.01
normalized growth [22]: 0.972
normalized growth [23]: 1.01
normalized growth [24]: 1.02
normalized growth [25]: 1.02
normalized growth [26]: 0.997
normalized growth [27]: 0.982
normalized growth [28]: 0.99
normalized growth [29]: 1.07
normalized growth [30]: 1
normalized growth [31]: 1.03
normalized growth [32]: 0.884
normalized growth [33]: 1.01
normalized growth [34]: 1
normalized growth [35]: 0.853 (active)
normalized growth [36]: 0.998
normalized growth (locus YJR075W, strain HOC1, active compounds read low): 1.04
normalized growth [37]: 1.06
normalized growth [38]: 1.02
normalized growth [39]: 1.01
normalized growth [40]: 1.01
normalized growth [41]: 1.01
normalized growth [42]: 1
normalized growth [43]: 1.04
normalized growth [44]: 0.92
normalized growth [45]: 1.01
normalized growth [46]: 1.06
normalized growth [47]: 1.01
normalized growth [48]: 1.03
normalized growth [49]: 0.95
normalized growth [50]: 0.992
normalized growth [51]: 1.01
normalized growth [52]: 0.987
normalized growth [53]: 1.06
normalized growth [54]: 1.02
normalized growth [55]: 1.03
normalized growth [56]: 1.03
normalized growth [57]: 1.02
normalized growth [58]: 1.01
normalized growth (locus YNL153C, strain GIM3, active compounds read low): 0.947
normalized growth [59]: 1.02
normalized growth [60]: 1.01
normalized growth [61]: 1.01
normalized growth [62]: 0.996
normalized growth [63]: 1
normalized growth [64]: 1.01
normalized growth [65]: 0.967
normalized growth (locus YOL012C, strain htz1): 0.815
normalized growth [66]: 1.01
normalized growth [67]: 1
normalized growth [68]: 1.01
normalized growth [69]: 1.05
normalized growth [70]: 1.02
normalized growth [71]: 1.02
normalized growth [72]: 1.01
normalized growth [73]: 1.02
normalized growth [74]: 1
normalized growth [75]: 1.01
normalized growth [76]: 1.01
normalized growth [77]: 1.03
normalized growth [78]: 1.01

Oc1cc(O)c2c(c1)OC(c1cc(O)c(O)c(O)c1)C(O)C2c1c(O)cc(O)c2c1OC(c1cc(O)c(O)c(O)c1)C(O)C2c1c(O)cc(O)c2c1OC(c1cc(O)c(O)c(O)c1)C(O)C2 (stereo unspecified)
normalized growth (locus YAL013W, strain DEP1, active compounds read low): 0.977
normalized growth [1]: 1.02
normalized growth [2]: 0.992
normalized growth [3]: 0.999
normalized growth [4]: 0.889
normalized growth [5]: 0.846
normalized growth [6]: 0.913
normalized growth (locus YDL134C, strain PPH21, active compounds read low): 0.937
normalized growth [7]: 0.973
normalized growth [8]: 0.948
normalized growth [9]: 1.03
normalized growth (locus YDR150W, strain NUM1, active compounds read low): 0.964
normalized growth [10]: 0.84
normalized growth [11]: 0.973
normalized growth [12]: 1
normalized growth [13]: 0.979
normalized growth [14]: 0.933
normalized growth [15]: 1.02
normalized growth [16]: 1.02
normalized growth [17]: 1.02
normalized growth [18]: 1.02
normalized growth [19]: 0.964
normalized growth [20]: 0.911
normalized growth (locus YGR078C, strain PAC10, active compounds read low): 0.918
normalized growth [21]: 0.912
normalized growth (locus YGR229C, strain SMI1, active compounds read low): 0.747 (active)
normalized growth [22]: 0.963
normalized growth [23]: 0.972
normalized growth [24]: 1.04
normalized growth [25]: 1.02
normalized growth [26]: 0.915 (active)
normalized growth [27]: 0.98
normalized growth [28]: 0.919
normalized growth [29]: 0.9
normalized growth [30]: 1.02
normalized growth [31]: 1
normalized growth [32]: 0.845
normalized growth [33]: 0.99
normalized growth [34]: 1
normalized growth [35]: 0.775 (active)
normalized growth [36]: 0.857
normalized growth [37]: 1.15 [resistant] (active)
normalized growth [38]: 1.02
normalized growth [39]: 1.01
normalized growth [40]: 1.01
normalized growth [41]: 0.961
normalized growth [42]: 0.982
normalized growth [43]: 0.836
normalized growth [44]: 0.835 (active)
normalized growth [45]: 1.02
normalized growth [46]: 0.935
normalized growth [47]: 0.96
normalized growth [48]: 1
normalized growth [49]: 0.919
normalized growth [50]: 0.91
normalized growth [51]: 0.92
normalized growth [52]: 0.94
normalized growth [53]: 1
normalized growth [54]: 1.01
normalized growth [55]: 1.01
normalized growth [56]: 0.947
normalized growth [57]: 0.928
normalized growth [58]: 0.917
normalized growth [59]: 0.945
normalized growth [60]: 1
normalized growth [61]: 0.989
normalized growth [62]: 1.01
normalized growth [63]: 1.02
normalized growth [64]: 0.916 (active)
normalized growth [65]: 0.952
normalized growth (locus YOL012C, strain htz1): 0.566
normalized growth [66]: 1.01
normalized growth [67]: 0.931
normalized growth [68]: 0.976
normalized growth [69]: 1.02
normalized growth [70]: 1
normalized growth [71]: 0.968
normalized growth [72]: 1.01
normalized growth [73]: 0.886
normalized growth (locus YPL241C, strain CIN2, active compounds read low): 0.974
normalized growth [74]: 1.02
normalized growth [75]: 1
normalized growth [76]: 1.01
normalized growth [77]: 0.982
normalized growth [78]: 1.01

— PubChem BioAssay AID1159580 (chemical genetic matrix, 2015)
